Here are results for nine compounds from the supplement of paper PMC7380943.

Test [1] concerns CLZ3 (HCA2 human fibroblast dual HR-NHEJ reporter). Briefly: NHEJ repair efficiency (GFP+ cells) relative to control (log10 fold); higher = more non-homologous end joining. The conditions noted are these: 5 µM; doxycycline 0.5 ug/mL.
Test [2] shares this test system. Briefly: HR repair efficiency (tdTomato+ cells) relative to control (log10 fold); higher = more homologous recombination. The conditions noted are these: 5 µM; doxycycline 0.5 ug/mL.
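Wherever HR repair efficiency (tdTomato+ cells) relative to control is given: compound given one day before doxycycline, which switches on I-SceI endonuclease expression to create double-strand breaks within the integrated reporter.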
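Wherever NHEJ repair efficiency (GFP+ cells) relative to control is given: compound given one day ahead of doxycycline, which switches on I-SceI endonuclease to cut the chromosomally integrated reporter and create DSBs.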

Take `C/C=C1/[C@H](O[C@@H]2O[C@H](CO)[C@@H](O)[C@H](O)[C@H]2O)OC=C(C(=O)OC)[C@H]1CC(=O)OCCc1ccc(O)c(O)c1` [Oleuropein]: the “NHEJ repair efficiency (log10)” value in test [1] came to 0.0183. Besides, the “HR repair efficiency (log10)” value in test [2] came to 0.0478.

As to `O=C(/C=C/c1ccc(O)c(O)c1)O[C@@H]1C[C@@](OC(=O)/C=C/c2ccc(O)c(O)c2)(C(=O)O)C[C@@H](O)[C@@H]1O` [Cynarin (1,5-Di-O-caffeoylquinic acid)], in test [1], the “NHEJ repair efficiency (log10)” value turned out to be 0.0398. Besides, in test [2], the “HR repair efficiency (log10)” value is 0.0943.

As for `O=c1cc(-c2ccc(O)cc2)oc2cc(O)c(O)c(O)c12` [Scutellarein], in test [1], the “NHEJ repair efficiency (log10)” value is -0.103. Also, in test [2], the “HR repair efficiency (log10)” value was -0.025.

In the case of `COc1ccc2c(c1O)-c1c(O)c(OC)cc3c1[C@H](C2)[N+](C)(C)CC3` [Magnoflorine iodide], the “NHEJ repair efficiency (log10)” value in test [1] is 0.122. Moreover, in test [2], the “HR repair efficiency (log10)” value is -0.0243.

As for `COc1c2occc2cc2ccc(=O)oc12` [Xanthotoxin], the “NHEJ repair efficiency (log10)” value in test [1] is -0.261. For the same compound, in test [2], the “HR repair efficiency (log10)” value is -0.0664.

In the case of `OC[C@H]1O[C@@H](O[C@@H]2OC=C[C@H]3[C@H](O)[C@@H]4O[C@]4(CO)[C@@H]23)[C@H](O)[C@@H](O)[C@@H]1O` [Catalpol], the “NHEJ repair efficiency (log10)” value in test [1] is 0.0212. Also, the “HR repair efficiency (log10)” value in test [2] came out at 0.00259.

As to `COc1cc2ccc(=O)oc2c(OC)c1O` [Isofraxidin], in test [1], the “NHEJ repair efficiency (log10)” value is -0.0516. In addition, the “HR repair efficiency (log10)” value in test [2] is -0.153.

For `COc1ccc(-c2oc3cc(OC)c(OC)c(O)c3c(=O)c2OC)cc1O` [Vitexicarpin], in test [1], the “NHEJ repair efficiency (log10)” value was -0.0426. Moreover, the “HR repair efficiency (log10)” value in test [2] was -0.203.

`CC1(C)CC[C@]2(C(=O)O)CC[C@]3(C)C(=CC[C@@H]4[C@@]5(C)CC[C@H](O[C@@H]6O[C@H](C(=O)O)[C@@H](O)[C@H](O[C@@H]7OC[C@@H](O)[C@H](O)[C@H]7O)[C@H]6O)C(C)(C)[C@@H]5CC[C@]43C)[C@@H]2C1` [Momordin Ic]: the “NHEJ repair efficiency (log10)” value in test [1] is 0.0282. Besides, the “HR repair efficiency (log10)” value in test [2] is -0.203.
